High-throughput results as filed in PubChem BioAssay.
CF NFkB block: inhibitors of PAF-induced NF-kB signaling, primary screen, cell-based, GFP fluorescence, uHTS. KKLEB NF-kB-GFP reporter, GFP fluorescence overnight. inhibition, % at 5 µM. 360,000 tested, 0.86% active. AID 588850, 2011;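 active means at least 50% inhibition at 5 µM, scaled per plate between neutral and stimulator controls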;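 further: PAF is a Pseudomonas aeruginosa culture filtrate used as stimulus; plate controls were PAF-stimulated DMSO wells for no effect and unstimulated DMSO wells for full effect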
Peg3 promoter: Peg3 promoter-driven luciferase inhibitors, primary screen, cell-based, HeLa, luciferase luminescence. inhibition, % at 20 µM. 360,000 tested, 1.7% active. AID 588405, 2011. HeLa PEG-Prom luciferase reporter, overnight;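 active means inhibition of at least 50% at 20 µM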
TWEAK-Fn14 inh: inhibitors of TWEAK-Fn14 signaling, primary screen, luciferase reporter cells, uHTS; 360,000 tested, 2% active; TWEAK-stimulated Fn14 reporter cells, luciferase luminescence, 8 h; inhibition, % at 10 µM; AID 1159606, 2016; in the data active means inhibition above about 50%
KKLEB cytotox: cytotoxicity in KKLEB CF airway cells, primary screen, cytotoxicity control for CF NF-kB inhibitor project, cell-based, uHTS, fluorescence assay plates | KKLEB CF airway cells viability, ATPlite luminescence, overnight; hits give low values; cells stimulated with P. aeruginosa culture filtrate | activity change (cytotoxicity), % at 5 µM | 360,000 tested, 0.36% active | AID 602141, 2011;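 active means corrected activity change at or below -50% at 5 µM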
HIF-2a block: HIF-2a reporter inhibitors, primary screen, luminescence, 786-0 RCC cells. 786-0 RCC cells HIF-2a reporter, luciferase luminescence, overnight. inhibition, % at 18.8 µM. 360,000 tested, 0.72% active. AID 624352, 2012;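 active means inhibition of the luminescence signal of 40% or more relative to plate controls, in a single-dose primary screen at 18.75 µM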
TROY NFkB inh: inhibitors of TROY-driven NF-kB signaling, primary screen, Q293 LMP1-TROYcd cells, NF-kB luciferase, uHTS | Q293 LMP1-TROYcd NF-kB luciferase reporter, 4 h | inhibition, % at 10 µM | 360,000 tested, 0.98% active | AID 1347056, 2019;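 active means compounds whose plate-normalised and pattern-corrected inhibition of the luciferase reporter signal at the single screening dose is 50% or more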
The depositor's hits bear a star; . = no result given. This is a sample that favours compounds with a hit; in the whole collection about 4% have one here.

SMILES	CF NFkB block	Peg3 promoter	TWEAK-Fn14 inh	KKLEB cytotox	HIF-2a block	TROY NFkB inh
c1ccc2c(c1)cnc1ccccc12	0	-6	7	3	-1	1
NC(=O)c1ccsc1NC(=O)COC(=O)Cc1c[nH]c2ccccc12	9	3	23	-6	10	9
O=C(Nc1nc(-c2ccco2)c(-c2ccco2)s1)C1CC(=O)N(c2ccc3c(c2)OCCO3)C1 (configuration not stated)	-35	13	81*	9	16	29
Cc1c(C(=O)N2CCCC2(C)C(=O)NCC(C)C)oc2ccccc12 (configuration not stated)	1	-2	-7	-14	2	13
C=C(C)Cn1c(Sc2nnc(C)s2)nc2c1c(=O)[nH]c(=O)n2C	8	3	4	-16	15	-9
Cc1cccc(-n2ncc3c(N4CCOCC4)ncnc32)c1	-39	23	85*	-15	22	68*
CCCCNC(=O)CC1N=C2c3ccccc3N=C(SCC(=O)Nc3cccc(C)c3)N2C1=O (configuration not stated)	24	10	-11	-4	16	0
COc1ccc(-c2nnc(SCC(=O)NCCc3ccccc3)o2)cc1	-2	9	87*	-3	-19	.
Cn1c(SCC(=O)N2c3ccccc3CCc3ccccc32)nnc1-c1cc2ccccc2cc1O	22	31	6	10	21	22
CC(C)(C)OC(=O)NCCCC[C@H](NC(=O)c1[nH]cnc1C(=O)Nc1ccccc1)C(=O)OC(C)(C)C	15	53*	17	-30	21	7
Cc1cc(NC(=O)/C=C/c2cccc(Cl)c2)n(-c2nc3ccccc3[nH]2)n1	54*	7	34	-56*	-71	-25
CCOC(=O)C1CCN(C(=O)COC(=O)c2ccccc2C(=O)c2ccc(Cl)cc2)CC1	0	1	5	0	9	1
CCN(CC)c1ccc(C2Nc3cccc4cccc(c34)N2)cc1	-26	-88	-2	13	-43	-46
Cc1oc(-c2ccc(-c3ccccc3)cc2)nc1CN(CCO)C(C)C	10	-132	65*	-19	-41	-4
COc1ccc(OC)c(-c2nnc(SCC(=O)N3CCCc4ccccc43)o2)c1	12	15	-2	1	7	-5
COC(=O)c1cc2c(n1S(=O)(=O)c1ccc(C)cc1)C(=O)C(=O)c1[nH]cc(C(=O)OCc3ccccc3)c1-2	85*	89*	103*	-69*	33	65*
Nc1cc2c3ccccc3ccc2c2ccccc12	88*	72*	103*	-78*	-318	37
O=c1cc(-c2ccccc2O)nc(-c2ccccc2)[nH]1	-9	-16	53*	-8	-54	57*
Brc1cc2c(cc1/C=N/Nc1nc3ccccc3s1)OCO2	4	-99	57*	4	-230	79*
Nc1ccc(-c2nc3c(Cl)c(N)ccc3[nH]2)cc1	-25	-171	61*	5	14	-22
CN(CCOc1ccc(Cl)cc1)C(=O)c1cccc(S(=O)(=O)N2CCN(Cc3ccccc3)CC2)c1	19	22	57*	-4	4	39
Nc1c(C(=O)NC2CC2)c2nc3ccccc3nc2n1-c1ccc2c(c1)OCO2	2	35	-5	-9	0	0
O=C1CC2(CCN(C(=O)C(=O)c3c[nH]c4ccccc34)CC2)Oc2ccccc21	84*	-18	7	-100*	5	-16
NCC12CC3CC(C1)CC(c1ccc(Cl)cc1)(C3)C2	23	108*	-20	-29	13	-20
COc1ccccc1C1OCC(C)(C)CO1	-3	-2	6	13	-3	-3
SMILES	CF NFkB block	Peg3 promoter	TWEAK-Fn14 inh	KKLEB cytotox	HIF-2a block	TROY NFkB inh
COc1ccc(C2=Nn3c(nnc3-c3ccccc3C(F)(F)F)SC2)cc1OC1CCOC1 (configuration not stated)	30	34	-23	-8	28	8
CN1CCc2c(sc(/N=C/c3cc(Cl)ccc3O)c2C#N)C1	13	-337	65*	3	-250	74*
Cc1cc(C)n(Cc2ccc(NC(=O)c3ccc(COc4ccccc4Br)cc3)cc2)n1	-20	22	60*	-9	-68	23
O=C(Nc1ccccc1)N1CCn2c(nc3ccccc32)C1	-6	-8	-4	-1	-6	-25
CCN(CC)S(=O)(=O)c1ccc(C)c(NC(=O)CN(C)C)c1	-12	-8	16	1	12	53*
Cc1ccc(C(=O)Nc2nccs2)cc1S(=O)(=O)N1CCCCC1	16	-20	15	1	-75	1
COc1ccc(-n2c(C)cc(C3=NNC(=NC4CC4)SC3)c2C)cc1	-29	-167	-4	14	-114	-8
Cc1cccc(N2C(=O)CC(Sc3nc(C)cc(C)n3)C2=O)c1 (configuration not stated)	1	11	0	6	4	-2
Cc1ccc(C(C(=O)NCC2CCCO2)N(Cc2ccccc2)C(=O)c2ccc(-c3ccccc3)[nH]2)o1 (configuration not stated)	7	30	37	4	-10	5
COc1cccc(OCCN2CCN(c3ncnc4c3cnn4-c3ccccc3)CC2)c1	-34	-34	57*	11	-12	31
CCCCC(=O)Nc1ccccc1C(=O)OCC(=O)c1ccc2c(c1)OCCO2	-4	-67	10	-6	-72	13
Cc1cccnc1	12	3	-3	-8	-7	8
Cc1cc(C(=O)CSc2ccc(F)cc2)cc(C)c1OC(=S)N(C)C	20	-36	100*	-3	-1	.
CC(C)NC(=O)CSc1ncccc1-c1nc2ccccc2[nH]1	1	-16	-4	1	-13	4
O=C(N=c1nc2ccccn2s1)c1ccccc1	-14	-36	95*	-35	-41	59*
CC1Cc2ccccc2N1S(=O)(=O)c1cccc(C(=O)NCCCO)c1 (configuration not stated)	-12	11	-1	12	7	.
C[C@]12CC[C@@H]3c4cc(O)c(O)cc4CC[C@H]3[C@@H]1CC[C@@H]2O	55*	5	49	16	5	-13
CCOC(=O)N1C/C(=C\c2ccccc2)C(=O)/C(=C/c2ccccc2)C1	89*	112*	0	-10	95*	74*
